The supplement of paper PMC10849652
Of roughly 7,900 targets only a part is listed; those with a hit were picked by preference. About 0.6% of all pairs of compound and target were hits.

Tests used:
Assay in all cases: log2 fold change, soluble protein after heating vs DMSO (PISA); higher = thermal stabilisation; K562 cells, 10 uM, 30 min; active = over 0.2 and 3.5 SD of the protein, either way, in both replicates (recomputed)
[1] = compound: Cc1ccc(NC(=O)c2ccc(CN3CC[C@H](N(C)C)C3)c(C(F)(F)F)c2)cc1Nc1nccc(-c2cncnc2)n1 [bafetinib]
Method in brief: (§1)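 Values are thermal stability changes relative to control samples and are taken from duplicates. They are stated as log2 fold changes. Before quantification by TMTpro 16plex LC-MS/MS with equalised channel sums, K562 cells at 2×10^6 cells/mL were treated with 10 μM compound for 30 min, heated in aliquots for 3 min across 48°C-58°C, pooled, extracted in PBS with 0.5% NP-40 at 4°C, and centrifuged at 21,000xg for 90 min to give the soluble supernatant.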

[2] = compound: Cc1cccc(CC(=O)N2CCc3c2ccc(-c2cn(C)c4ncnc(N)c24)c3F)n1
Method in brief: as §1

[3] = compound: Cc1cn(-c2cc(NC(=O)c3ccc(C)c(Nc4nccc(-c5cccnc5)n4)c3)cc(C(F)(F)F)c2)cn1 [nilotinib]
Method in brief: as §1

[4] = compound: Cc1nc(Nc2n[nH]c3c2CN(C(=O)N[C@H](CN(C)C)c2ccccc2)C3(C)C)c2sccc2n1
Method in brief: as §1

[5] = compound: Cc1nc(Nc2ncc(C(=O)Nc3c(C)cccc3Cl)s2)cc(N2CCN(CCO)CC2)n1 [dasatinib]
Method in brief: as §1

[6] = compound: Cc1ncc(-c2ccnc(Nc3ccc(S(C)(=O)=O)cc3)n2)n1C(C)C
Method in brief: as §1

[7] = compound: Cn1cc(-c2ccc3c(c2)CCN3C(=O)Cc2cccc(C(F)(F)F)c2)c2c(N)ncnc21
Method in brief: as §1

[8] = compound: Cn1cc(-c2ccc3nnc(C(F)(F)c4ccc5ncccc5c4)n3n2)cn1
Method in brief: as §1

[9] = compound: Cn1cncc1[C@@](N)(c1ccc(Cl)cc1)c1ccc2c(c1)c(-c1cccc(Cl)c1)cc(=O)n2C [tipifarnib]
Method in brief: as §1

[10] = compound: FC(F)(F)c1ccc(/C=C/c2nc(COc3ccc(CCCCn4ccnn4)cc3)co2)cc1 [mubritinib]
Method in brief: as §1

[11] = compound: NC(=O)Nc1cc(-c2cccc(F)c2)sc1C(=O)N[C@H]1CCCNC1
Method in brief: as §1

[12] = compound: NC(=O)c1cnc(N[C@@H]2CCCC[C@@H]2N)nc1Nc1cccc(-n2nccn2)c1
Method in brief: as §1

[13] = compound: NC1(c2ccc(-c3nc4ccn5c(=O)[nH]nc5c4cc3-c3ccccc3)cc2)CCC1
Method in brief: as §1

[14] = compound: NCC(=O)Nc1ccc(-n2nc(C(F)(F)F)cc2-c2ccc3c(ccc4ccccc43)c2)cc1
Method in brief: as §1

[15] = compound: Nc1ccccc1NC(=O)c1ccc(CNC(=O)OCc2cccnc2)cc1 [entinostat]
Method in brief: as §1

[16] = compound: O=C(CCCCCCC(=O)Nc1ccccc1)NO [vorinostat]
Method in brief: as §1

[17] = compound: O=C(CCCCCCNC(=O)c1cnc(N(c2ccccc2)c2ccccc2Cl)nc1)NO [citarinostat]
Method in brief: as §1

[18] = compound: O=C(O)c1ccc2c(c1)nc(Nc1cccc(Cl)c1)c1ccncc12 [silmitasertib]
Method in brief: as §1

[19] = compound: O=C1NC(=O)C(c2cnc3ccccn23)=C1c1cn2c3c(cc(F)cc13)CN(C(=O)N1CCCCC1)CC2
Method in brief: as §1

[20] = compound: c1cc(OCCN2CCCCC2)cc(-c2n[nH]c3ccc(-c4nnc[nH]4)cc23)c1
Method in brief: as §1

Measured: log2 fold change

SASH1 (UniProt O94885)
inactive: [1] -0.052 | [2] -0.006 | [3] -0.079 | [4] -0.071 | [5] -0.046 | [6] 0.034 | [7] 0.011 | [8] 0.073 | [9] 0.025 | [10] 0.032 | [11] -0.08 | [12] -0.06 | [13] -0.053 | [14] -0.147 | [15] 0.035 | [16] 0.077 | [17] 0.167 | [18] 0.033 | [19] 0.008 | [20] -0.218

RIC8A isoform 3 (UniProt Q9NPQ8)
UniProt Q9NPQ8, sequence (Q9NPQ8 whole entry, looked up): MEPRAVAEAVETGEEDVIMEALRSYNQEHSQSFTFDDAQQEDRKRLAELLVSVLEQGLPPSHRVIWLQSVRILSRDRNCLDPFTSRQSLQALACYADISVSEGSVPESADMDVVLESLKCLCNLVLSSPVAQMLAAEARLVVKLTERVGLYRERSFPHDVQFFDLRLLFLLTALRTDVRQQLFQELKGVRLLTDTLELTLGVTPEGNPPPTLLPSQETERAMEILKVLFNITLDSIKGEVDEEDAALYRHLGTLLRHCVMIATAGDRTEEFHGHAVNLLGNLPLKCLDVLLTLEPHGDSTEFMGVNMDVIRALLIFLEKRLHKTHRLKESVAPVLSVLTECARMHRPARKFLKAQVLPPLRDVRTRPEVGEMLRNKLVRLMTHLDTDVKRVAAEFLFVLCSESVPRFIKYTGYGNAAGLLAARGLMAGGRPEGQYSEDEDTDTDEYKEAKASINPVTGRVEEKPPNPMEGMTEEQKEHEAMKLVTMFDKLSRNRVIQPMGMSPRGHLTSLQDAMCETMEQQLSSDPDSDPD
inactive: [1] 0.042 | [2] -0.062 | [3] -0.041 | [4] -0.043 | [5] -0.108 | [6] 0.088 | [7] 0.03 | [8] 0.014 | [9] -0.1 | [10] -0.095 | [11] -0.035 | [12] -0.154 | [13] -0.126 | [14] -0.088 | [15] 0.192 | [16] 0.058 | [17] 0.12 | [18] -0.005 | [19] 0.084 | [20] -0.096

RETSAT (UniProt Q6NUM9)
inactive: [1] -0.011 | [2] -0.034 | [3] 0.154 | [4] -0.076 | [5] -0.001 | [7] 0.045 | [8] -0.002 | [9] -0.052 | [10] 0.182 | [11] -0.058 | [12] -0.05 | [13] -0.028 | [14] -0.019 | [15] 0.129 | [16] -0.048 | [17] 0.028 | [18] -0.014 | [19] 0.026 | [20] -0.047
active: [6] 0.511

RAB3IL1 (UniProt Q8TBN0)
UniProt Q8TBN0, sequence (Q8TBN0 whole entry, looked up): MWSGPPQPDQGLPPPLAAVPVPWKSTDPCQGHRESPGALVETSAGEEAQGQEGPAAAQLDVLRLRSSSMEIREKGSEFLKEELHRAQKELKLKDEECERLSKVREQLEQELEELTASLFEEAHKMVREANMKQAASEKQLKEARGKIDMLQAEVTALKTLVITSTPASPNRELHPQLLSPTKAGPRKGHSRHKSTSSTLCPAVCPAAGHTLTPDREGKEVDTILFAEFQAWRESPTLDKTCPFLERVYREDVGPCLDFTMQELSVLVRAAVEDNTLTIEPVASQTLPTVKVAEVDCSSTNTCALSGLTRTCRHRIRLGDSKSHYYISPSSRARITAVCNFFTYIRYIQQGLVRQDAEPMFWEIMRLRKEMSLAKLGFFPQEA
inactive: [1] -0.025 | [2] 0.034 | [3] -0.016 | [4] 0.012 | [5] -0.054 | [6] -0.015 | [7] -0.007 | [8] 0.002 | [9] -0.051 | [10] 0.017 | [11] 0.041 | [12] -0.011 | [13] -0.025 | [14] -0.046 | [15] -0.019 | [16] -0.032 | [17] 0.035 | [18] 0.053 | [19] -0.038 | [20] 0.008

RPA1 (UniProt P27694)
UniProt P27694, sequence (P27694 whole entry, looked up): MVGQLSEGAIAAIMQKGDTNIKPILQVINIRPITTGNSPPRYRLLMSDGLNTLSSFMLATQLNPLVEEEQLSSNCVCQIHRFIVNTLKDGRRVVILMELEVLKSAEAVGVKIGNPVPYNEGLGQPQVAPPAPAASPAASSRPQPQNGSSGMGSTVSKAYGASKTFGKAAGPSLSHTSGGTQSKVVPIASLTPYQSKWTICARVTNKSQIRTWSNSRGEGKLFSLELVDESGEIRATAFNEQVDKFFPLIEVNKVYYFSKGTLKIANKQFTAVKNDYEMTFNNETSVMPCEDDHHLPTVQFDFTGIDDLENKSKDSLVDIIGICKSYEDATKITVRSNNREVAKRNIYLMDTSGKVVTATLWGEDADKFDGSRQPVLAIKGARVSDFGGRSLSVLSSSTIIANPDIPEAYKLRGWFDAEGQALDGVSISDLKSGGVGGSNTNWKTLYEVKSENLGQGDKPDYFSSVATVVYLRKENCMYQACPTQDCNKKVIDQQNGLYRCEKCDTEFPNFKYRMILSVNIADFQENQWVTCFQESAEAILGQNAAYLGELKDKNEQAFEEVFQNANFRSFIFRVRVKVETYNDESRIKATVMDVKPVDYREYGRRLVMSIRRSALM
inactive: [1] 0.029 | [2] 0.019 | [3] -0.051 | [4] -0.1 | [5] 0.077 | [6] 0.016 | [7] -0.004 | [8] 0.015 | [9] -0.074 | [10] 0.026 | [11] -0.189 | [12] 0.007 | [13] -0.049 | [14] -0.052 | [15] 0.06 | [16] 0.106 | [17] 0.079 | [18] -0.02 | [19] -0.046 | [20] 0.006

RBM39 (UniProt Q14498)
inactive: [1] 0.046 | [2] 0.082 | [3] -0.027 | [5] -0.1 | [6] 0.055 | [7] -0.041 | [8] -0.012 | [9] -0.03 | [10] -0.043 | [11] -0.141 | [12] -0.079 | [13] 0.023 | [14] -0.152 | [15] 0.02 | [16] 0.062 | [17] 0.105 | [18] -0.083 | [19] 0.049 | [20] -0.144
active: [4] -1.03

SAFB2 (UniProt Q14151)
UniProt Q14151, sequence (Q14151 whole entry, looked up): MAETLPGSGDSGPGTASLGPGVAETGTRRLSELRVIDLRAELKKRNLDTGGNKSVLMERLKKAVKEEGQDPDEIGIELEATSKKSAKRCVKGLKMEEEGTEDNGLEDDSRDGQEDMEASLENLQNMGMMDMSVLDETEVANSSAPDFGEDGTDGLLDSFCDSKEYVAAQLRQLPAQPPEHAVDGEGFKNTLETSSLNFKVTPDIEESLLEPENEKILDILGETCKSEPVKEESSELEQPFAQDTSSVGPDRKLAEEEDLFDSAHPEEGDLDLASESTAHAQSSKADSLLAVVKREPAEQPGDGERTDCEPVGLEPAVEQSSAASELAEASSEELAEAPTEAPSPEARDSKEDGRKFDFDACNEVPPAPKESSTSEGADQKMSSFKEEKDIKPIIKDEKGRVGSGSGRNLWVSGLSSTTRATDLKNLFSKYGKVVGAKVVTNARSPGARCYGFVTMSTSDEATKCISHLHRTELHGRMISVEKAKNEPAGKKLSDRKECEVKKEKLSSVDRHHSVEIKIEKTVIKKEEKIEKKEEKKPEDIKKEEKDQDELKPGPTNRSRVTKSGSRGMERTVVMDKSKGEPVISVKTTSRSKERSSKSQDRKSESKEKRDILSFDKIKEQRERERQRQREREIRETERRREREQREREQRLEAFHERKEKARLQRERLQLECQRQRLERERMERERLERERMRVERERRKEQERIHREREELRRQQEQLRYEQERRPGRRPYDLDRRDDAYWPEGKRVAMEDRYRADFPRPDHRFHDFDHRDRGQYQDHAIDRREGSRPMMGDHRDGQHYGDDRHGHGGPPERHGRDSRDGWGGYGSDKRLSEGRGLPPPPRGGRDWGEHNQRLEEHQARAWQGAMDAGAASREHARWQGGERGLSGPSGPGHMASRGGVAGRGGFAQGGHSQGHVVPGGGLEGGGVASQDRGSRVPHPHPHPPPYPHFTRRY
inactive: [1] 0.17 | [2] -0.018 | [3] -0.016 | [4] 0.117 | [5] 0.183 | [6] -0.054 | [7] -0.135 | [8] -0.058 | [9] 0.085 | [10] -0.077 | [11] 0.116 | [12] 0.084 | [13] 0.255 | [14] 0.043 | [15] -0.076 | [16] -0.016 | [17] -0.098 | [18] 0.119 | [19] 0.084 | [20] -0.038

SETMAR (UniProt Q53H47)
UniProt Q53H47, sequence (Q53H47 whole entry, looked up): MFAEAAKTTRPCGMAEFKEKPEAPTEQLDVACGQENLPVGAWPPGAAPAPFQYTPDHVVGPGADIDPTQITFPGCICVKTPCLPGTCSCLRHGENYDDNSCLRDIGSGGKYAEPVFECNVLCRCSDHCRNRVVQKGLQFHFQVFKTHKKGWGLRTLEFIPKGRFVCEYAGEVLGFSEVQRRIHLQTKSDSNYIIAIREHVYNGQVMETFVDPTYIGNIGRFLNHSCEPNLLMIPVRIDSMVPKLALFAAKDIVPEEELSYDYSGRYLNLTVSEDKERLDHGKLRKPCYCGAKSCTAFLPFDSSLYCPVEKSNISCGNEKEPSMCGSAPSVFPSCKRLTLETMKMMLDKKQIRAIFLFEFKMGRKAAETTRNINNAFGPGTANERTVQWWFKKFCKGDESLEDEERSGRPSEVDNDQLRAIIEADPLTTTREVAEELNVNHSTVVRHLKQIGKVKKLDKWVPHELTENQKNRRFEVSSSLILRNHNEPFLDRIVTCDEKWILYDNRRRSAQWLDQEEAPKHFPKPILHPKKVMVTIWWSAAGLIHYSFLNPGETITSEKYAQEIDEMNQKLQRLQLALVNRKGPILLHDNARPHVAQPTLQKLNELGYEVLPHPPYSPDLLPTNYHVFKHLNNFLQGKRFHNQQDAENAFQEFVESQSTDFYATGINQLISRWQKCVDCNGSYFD
active: [17] -0.629
inactive: [1] 0 | [2] -0.07 | [3] -0.104 | [4] 0.117 | [5] -0.013 | [6] 0.163 | [7] 0.028 | [8] 0.127 | [9] 0.054 | [10] 0.04 | [11] 0.11 | [12] -0.024 | [13] 0.05 | [14] -0.078 | [15] -0.032 | [16] 0.004 | [18] -0.064 | [19] -0.105 | [20] -0.255

RAC3 (UniProt P60763)
inactive: [1] 0.015 | [2] -0.221 | [3] 0.03 | [4] 0.036 | [5] -0.169 | [6] -0.016 | [7] 0.107 | [8] 0.064 | [9] 0.03 | [10] -0.008 | [11] -0.142 | [12] 0.067 | [13] 0.058 | [14] -0.002 | [15] -0.14 | [16] -0.037 | [17] -0.007 | [18] 0.016 | [19] -0.083 | [20] 0.176

RPS6KA1 isoform 2 (UniProt Q15418)
UniProt Q15418, sequence (Q15418 whole entry, looked up): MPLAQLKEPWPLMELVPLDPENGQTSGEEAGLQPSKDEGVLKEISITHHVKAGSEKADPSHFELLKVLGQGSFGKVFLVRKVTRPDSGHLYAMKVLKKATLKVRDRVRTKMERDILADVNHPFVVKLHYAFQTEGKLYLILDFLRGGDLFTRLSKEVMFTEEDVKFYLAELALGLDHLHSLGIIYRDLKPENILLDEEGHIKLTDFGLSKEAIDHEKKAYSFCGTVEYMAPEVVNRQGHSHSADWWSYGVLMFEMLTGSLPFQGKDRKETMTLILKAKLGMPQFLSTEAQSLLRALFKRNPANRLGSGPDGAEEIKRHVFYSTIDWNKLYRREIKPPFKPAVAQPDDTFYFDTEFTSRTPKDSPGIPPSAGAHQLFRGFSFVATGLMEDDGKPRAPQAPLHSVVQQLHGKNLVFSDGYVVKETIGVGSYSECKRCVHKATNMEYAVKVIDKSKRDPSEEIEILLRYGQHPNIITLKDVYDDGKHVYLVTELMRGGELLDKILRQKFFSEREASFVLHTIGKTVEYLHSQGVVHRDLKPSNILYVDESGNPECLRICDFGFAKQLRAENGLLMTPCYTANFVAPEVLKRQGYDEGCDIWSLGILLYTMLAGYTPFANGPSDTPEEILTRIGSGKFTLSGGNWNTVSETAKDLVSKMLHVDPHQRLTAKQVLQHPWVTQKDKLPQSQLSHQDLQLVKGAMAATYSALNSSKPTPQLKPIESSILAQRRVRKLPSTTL
inactive: [1] -0.051 | [2] 0.081 | [3] -0.002 | [5] -0.281 | [6] -0.044 | [7] -0.019 | [8] 0 | [9] -0.056 | [10] 0.041 | [11] -0.131 | [12] -0.242 | [13] -0.205 | [14] -0.096 | [15] 0.06 | [16] 0.109 | [17] 0.058 | [18] -0.08 | [19] -0.099 | [20] -0.32
active: [4] -0.569

ROCK2 (UniProt O75116)
inactive: [1] -0.033 | [2] -0.006 | [3] -0.05 | [4] -0.202 | [5] -0.064 | [6] 0.009 | [7] -0.091 | [8] 0.014 | [9] -0.008 | [10] 0.013 | [11] 0.043 | [12] -0.044 | [13] -0.106 | [14] -0.017 | [15] 0.031 | [16] 0.08 | [17] 0.013 | [18] 0.096 | [19] 0.017 | [20] 0.06

SCAF8 isoform 2 (UniProt Q9UPN6)
inactive: [1] -0.024 | [2] 0.019 | [3] -0.032 | [4] -0.208 | [5] -0.212 | [6] 0.069 | [7] 0.064 | [8] 0.008 | [9] -0.027 | [10] 0.023 | [11] -0.062 | [12] -0.028 | [13] -0.086 | [14] -0.044 | [15] 0.053 | [16] 0.166 | [17] 0.058 | [18] -0.003 | [19] -0.098 | [20] -0.093

RSF1 (UniProt Q96T23)
inactive: [1] 0.117 | [2] -0.027 | [3] 0.087 | [4] -0.102 | [5] -0.082 | [6] -0.096 | [7] 0.046 | [8] 0.079 | [9] -0.222 | [10] 0.237 | [11] -0.17 | [12] -0.078 | [13] -0.246 | [14] -0.198 | [15] 0.073 | [16] 0.028 | [17] -0.087 | [18] 0.04 | [19] -0.182 | [20] 0.081

RNPEP (UniProt Q9H4A4)
UniProt Q9H4A4, sequence (Q9H4A4 whole entry, looked up): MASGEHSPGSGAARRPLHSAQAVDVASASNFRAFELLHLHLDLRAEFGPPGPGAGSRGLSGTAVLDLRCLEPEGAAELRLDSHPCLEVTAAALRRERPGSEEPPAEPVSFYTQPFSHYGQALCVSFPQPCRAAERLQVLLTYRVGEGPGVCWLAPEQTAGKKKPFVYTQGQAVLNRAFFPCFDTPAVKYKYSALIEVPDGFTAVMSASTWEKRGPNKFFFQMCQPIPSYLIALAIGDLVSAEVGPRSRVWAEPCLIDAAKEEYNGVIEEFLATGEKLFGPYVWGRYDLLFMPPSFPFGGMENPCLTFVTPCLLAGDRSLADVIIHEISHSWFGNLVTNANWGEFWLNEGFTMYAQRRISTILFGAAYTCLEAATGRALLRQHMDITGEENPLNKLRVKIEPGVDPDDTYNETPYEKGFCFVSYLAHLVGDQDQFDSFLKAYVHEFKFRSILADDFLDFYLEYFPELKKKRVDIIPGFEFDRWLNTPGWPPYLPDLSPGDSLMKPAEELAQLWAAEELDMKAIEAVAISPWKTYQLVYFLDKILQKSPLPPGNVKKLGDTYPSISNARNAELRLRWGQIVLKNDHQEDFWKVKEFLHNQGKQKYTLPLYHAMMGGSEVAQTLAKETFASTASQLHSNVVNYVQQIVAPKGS
inactive: [1] 0.003 | [2] 0.035 | [3] -0.004 | [4] -0.041 | [5] -0.134 | [6] 0.025 | [7] 0.012 | [8] 0.043 | [9] -0.116 | [10] 0.051 | [11] -0.001 | [12] -0.093 | [13] -0.086 | [14] -0.027 | [15] 0.042 | [16] 0.033 | [17] 0.018 | [18] 0.031 | [19] -0.017 | [20] -0.033

SLBP (UniProt Q14493)
inactive: [1] 0.11 | [2] -0.017 | [3] -0.05 | [4] -0.093 | [5] 0.031 | [7] -0.042 | [8] -0.033 | [9] 0 | [10] -0.023 | [11] 0.043 | [12] 0.051 | [13] -0.028 | [14] -0.005 | [15] 0.018 | [16] 0.085 | [17] 0.035 | [18] 0.007 | [19] 0.064 | [20] 0.035
active: [6] -0.423

RUNX1 isoform 8 (UniProt Q01196)
UniProt Q01196, sequence (Q01196 whole entry, looked up): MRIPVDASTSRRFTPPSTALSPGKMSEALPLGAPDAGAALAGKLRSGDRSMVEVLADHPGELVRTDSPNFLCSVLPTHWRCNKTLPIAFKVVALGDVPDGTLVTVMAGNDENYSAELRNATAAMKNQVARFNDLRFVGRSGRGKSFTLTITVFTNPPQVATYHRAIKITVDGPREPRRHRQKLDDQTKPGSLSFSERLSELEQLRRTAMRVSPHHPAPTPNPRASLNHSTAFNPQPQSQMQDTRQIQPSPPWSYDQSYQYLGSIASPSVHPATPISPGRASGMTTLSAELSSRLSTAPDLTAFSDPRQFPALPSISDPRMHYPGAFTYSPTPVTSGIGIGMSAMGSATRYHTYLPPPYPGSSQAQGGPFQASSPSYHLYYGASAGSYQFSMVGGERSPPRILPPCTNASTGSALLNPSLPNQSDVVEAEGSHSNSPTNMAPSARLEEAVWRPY
inactive: [1] -0.149 | [2] -0.224 | [3] -0.07 | [4] -0.281 | [5] -0.082 | [6] -0.209 | [8] -0.104 | [9] 0.001 | [10] 0.01 | [11] -0.027 | [12] 0.03 | [13] -0.092 | [14] 0.187 | [15] -0.16 | [16] 0.321 | [17] -0.249 | [18] 0.119 | [19] 0.082 | [20] 0.051
